Biological target: PITX2 (Homo sapiens, UniProt Q99697 72-157)
Assay: PBM; 200 nM protein, PBS
Conditions: dsDNA, one strand shown

Sequence | binding signal
ACTTGATC | 10.2 upbm affinity estimate (log intensity, higher = more binding, comparable within an allelic series)
GAAGGTCA | 7.87 upbm affinity estimate (log intensity, higher = more binding, comparable within an allelic series)
ACAATCCC | 10.3 upbm affinity estimate (log intensity, higher = more binding, comparable within an allelic series)
ATCTAATG | 9.77 upbm affinity estimate (log intensity, higher = more binding, comparable within an allelic series)
CTGGCCGC | 8.13 upbm affinity estimate (log intensity, higher = more binding, comparable within an allelic series)
TAGATTAA | 12.4 upbm affinity estimate (log intensity, higher = more binding, comparable within an allelic series)
AGGCGTCC | 7.84 upbm affinity estimate (log intensity, higher = more binding, comparable within an allelic series)
GTGCCAGA | 8.11 upbm affinity estimate (log intensity, higher = more binding, comparable within an allelic series)
ATACCTTA | 9.97 upbm affinity estimate (log intensity, higher = more binding, comparable within an allelic series)
ACGTCTCC | 7.95 upbm affinity estimate (log intensity, higher = more binding, comparable within an allelic series)
AAAGCCGA | 9.6 upbm affinity estimate (log intensity, higher = more binding, comparable within an allelic series)
GGATTTAC | 12.3 upbm affinity estimate (log intensity, higher = more binding, comparable within an allelic series)
GACGCGAC | 7.93 upbm affinity estimate (log intensity, higher = more binding, comparable within an allelic series)
CCTACGTC | 7.98 upbm affinity estimate (log intensity, higher = more binding, comparable within an allelic series)
AGCGTGGG | 8.14 upbm affinity estimate (log intensity, higher = more binding, comparable within an allelic series)
ATTCAAAT | 9.75 upbm affinity estimate (log intensity, higher = more binding, comparable within an allelic series)
AAGCTTAG | 11.4 upbm affinity estimate (log intensity, higher = more binding, comparable within an allelic series)
ATCCTTAC | 9.47 upbm affinity estimate (log intensity, higher = more binding, comparable within an allelic series)
ACTCGACC | 7.76 upbm affinity estimate (log intensity, higher = more binding, comparable within an allelic series)
CAGTACTG | 7.98 upbm affinity estimate (log intensity, higher = more binding, comparable within an allelic series)

Sequence | binding signal
CCTTCCAC | 8.11 upbm affinity estimate (log intensity, higher = more binding, comparable within an allelic series)
CAACCATC | 8.24 upbm affinity estimate (log intensity, higher = more binding, comparable within an allelic series)
GAGAGGCC | 7.88 upbm affinity estimate (log intensity, higher = more binding, comparable within an allelic series)
GTCCACTA | 7.94 upbm affinity estimate (log intensity, higher = more binding, comparable within an allelic series)
GCAGTCGC | 7.82 upbm affinity estimate (log intensity, higher = more binding, comparable within an allelic series)
CCTACCAG | 8.01 upbm affinity estimate (log intensity, higher = more binding, comparable within an allelic series)
GGATACTA | 9.25 upbm affinity estimate (log intensity, higher = more binding, comparable within an allelic series)
AATCCAAT | 10.9 upbm affinity estimate (log intensity, higher = more binding, comparable within an allelic series)
GAGATCAC | 9.79 upbm affinity estimate (log intensity, higher = more binding, comparable within an allelic series)
CCATTCAC | 8.31 upbm affinity estimate (log intensity, higher = more binding, comparable within an allelic series)
CGTTGTCA | 8.02 upbm affinity estimate (log intensity, higher = more binding, comparable within an allelic series)
AGATCAAC | 10.1 upbm affinity estimate (log intensity, higher = more binding, comparable within an allelic series)
CAAAATAC | 9.13 upbm affinity estimate (log intensity, higher = more binding, comparable within an allelic series)
ACAGGGTG | 7.94 upbm affinity estimate (log intensity, higher = more binding, comparable within an allelic series)
GCGCTTAA | 11.1 upbm affinity estimate (log intensity, higher = more binding, comparable within an allelic series)
ACTGGTGC | 7.7 upbm affinity estimate (log intensity, higher = more binding, comparable within an allelic series)
TGACGCAA | 8.04 upbm affinity estimate (log intensity, higher = more binding, comparable within an allelic series)
AAATCTCC | 10.8 upbm affinity estimate (log intensity, higher = more binding, comparable within an allelic series)
GGCTTAAA | 12.3 upbm affinity estimate (log intensity, higher = more binding, comparable within an allelic series)
CTGTCGAC | 7.99 upbm affinity estimate (log intensity, higher = more binding, comparable within an allelic series)

Source: paper PMC11006913
